Laboratory results as given in PubChem BioAssay AID463212 (Sanford-Burnham Center for Chemical Genomics, 2010).
The whole screen tested about 330,000 compounds, of which about 4,400 (1.3%) were called active. Shown is part of a subset that was picked to be rich in actives. A number with no mark means an inactive call.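 How the source made its calls: active means growth inhibition of the mutant yeast at or above 50%; inactive means the rest.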

Experiment: growth inhibition of tim23-1 ts yeast – luminescence, uHTS, primary screen (AID 463212);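 further: temperature-sensitive mutant grown at 25 °C; plate controls were DMSO-treated mutant yeast for no effect and medium wells lacking yeast for full effect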
Settings: S. cerevisiae tim23-1 growth, BacTiter-Glo luminescence, 24 h; at 20 µM; stronger effect = higher value

Compound | inhibition
CCOc1ccccc1Oc1cn[nH]c1-c1ccc(OC)cc1O | -69.3%
CC(=O)N/C(=C/c1ccc(OC(F)F)cc1)C(=O)O | 0.72%
CCCc1c(C(=O)O)cnn1-c1ccc(Cl)cc1 | 13.8%
Cc1ccsc1C(=O)NNC(=O)COc1ccc(Br)cc1 | -6.92%
O=C(N/N=C/C=C/c1ccco1)c1cccs1 | 59.4% (active)
O=C(CNC(=O)c1cccs1)N/N=C/c1cccc(Br)c1 | 16.1%
O=C1Oc2ccccc2C(=O)/C1=C/c1ccccc1O | 61.1% (active)
COCCn1c(C)cc(C(=O)CN2c3cccc4cccc(c34)S2(=O)=O)c1C | 5.11%
CCc1ccc(Oc2nc([N+](=O)[O-])nn2C)cc1 | 27.6%
O=C(COC(=O)/C=C/c1cn(-c2ccccc2)nc1-c1cccnc1)Nc1ccc(Cl)cc1Cl | 20.1%
Cc1cc(=O)cc(C)n1-c1ccc(Cl)c(Cl)c1 | 1.14%
Nn1c(SCC(=O)NC2CCCc3ccccc32)nnc1C1CC1 (centres undefined) | 2.69%
COC(=O)C(C)NC(=O)COc1ccc2ccccc2c1 (centres undefined) | 7.67%
O=C(COC(=O)/C(=C/c1cccs1)c1cccs1)NCc1ccccc1Cl | 24%
O=C(N/N=C1\CCSC1)c1cc(Cl)ccc1O | 7.53%
COc1ccc(CNC(=O)/C(C#N)=C/c2cccc(OC)c2OC)cc1 | 71.3% (active)
Cc1cc(C(=O)COC(=O)C2CC2)c(C)n1-c1ccc(F)cc1 | 35.7%

Compound | inhibition
CCOC(=O)C1CCN(C(=O)c2cccc(S(=O)(=O)N(CC)c3ccccc3)c2)CC1 | 14.3%
O=C(NCCc1ccco1)c1nn(Cc2ccccc2)c(=O)c2ccccc12 | 8.6%
O=C(COC(=O)Cc1ccc(Br)cc1)Nc1c(F)c(F)c(F)c(F)c1F | 5.57%
COc1ccc(NC(=O)NNC(=O)COc2cc(C)c(Cl)c(C)c2)c(OC)c1 | -17.4%
O=C(NNC(=S)NC1CCCCC1)c1ccccc1Cl | 5.3%
Cc1cccc(NC(=S)Nc2ccc3cn[nH]c3c2)c1 | -3.63%
C/C(N)=C(/C#N)C(=O)COC(=O)c1cc(-c2ccc(C)cc2)nc2ccccc12 | 3.42%
COc1ccccc1NC(=O)c1ccc(N2CC3CC(C2)c2cccc(=O)n2C3)c(NC(=O)c2cccnc2)c1 (centres undefined) | -0.075%
O=C1c2ccccc2S(=O)(=O)N1CC(O)Cn1c2ccccc2c2ccccc21 (centres undefined) | 84.5% (active)
COC(=O)c1sccc1NN1C(=O)c2ccccc2C1=O | 13.6%
CCC(C)n1c(-c2cc(OC)c(OC)c(OC)c2)nc2nc3ccccc3nc21 (centres undefined) | 19.1%
Cc1cccc(NC(=O)c2nc(S(=O)(=O)Cc3ccccc3)ncc2Cl)c1 | 75.9% (active)
Cc1ccc(S(=O)(=O)NCC(C)NS(C)(=O)=O)cc1 (centres undefined) | -7.63%
Cc1ccc(C(=O)Oc2ccc(C(=S)N3CCOCC3)cc2)cc1 | -1.92%
CC(C)(C)c1ccc(OC2=CS(=O)(=O)c3ccccc32)cc1 | 20.4%
COc1cc(/C=C2\SC(=O)NC2=O)ccc1OCc1ccc(Cl)nc1 | -2.95%
Cc1cccc(C(C)C)c1NC(=O)COC(=O)C1CC(=O)N(Cc2ccccc2)C1 (centres undefined) | -6%
